Screening data: PubChem BioAssay, several laboratories
Sampled rows, rich in hits. Any-hit rate of the full collection: about 4.5%.
Mdm2 MdmX PPI = inhibitors of human Mdm2/MdmX interaction. SaOS-2 split-luciferase Mdm2/MdmX complementation, luminescence. inhibition, % at 8 µM. hit rate 3% among 330,000. AID 485346;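 active = inhibition of at least 50% at 8 µM in the primary screen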
Target sequence (O15151 whole entry, looked up): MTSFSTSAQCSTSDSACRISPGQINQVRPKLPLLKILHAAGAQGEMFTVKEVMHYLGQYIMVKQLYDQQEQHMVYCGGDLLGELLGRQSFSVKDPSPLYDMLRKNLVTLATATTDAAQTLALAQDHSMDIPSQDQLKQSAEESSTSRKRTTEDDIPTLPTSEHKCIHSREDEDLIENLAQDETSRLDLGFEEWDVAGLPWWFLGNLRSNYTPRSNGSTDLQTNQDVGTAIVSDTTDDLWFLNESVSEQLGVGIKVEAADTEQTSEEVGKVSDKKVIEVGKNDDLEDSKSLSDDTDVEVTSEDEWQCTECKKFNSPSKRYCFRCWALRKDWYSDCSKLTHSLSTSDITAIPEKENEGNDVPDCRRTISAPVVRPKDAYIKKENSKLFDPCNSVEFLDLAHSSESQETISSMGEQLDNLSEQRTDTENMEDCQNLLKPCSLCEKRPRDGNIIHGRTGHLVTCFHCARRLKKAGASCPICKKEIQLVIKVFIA
Target sequence (Q00987 whole entry, looked up): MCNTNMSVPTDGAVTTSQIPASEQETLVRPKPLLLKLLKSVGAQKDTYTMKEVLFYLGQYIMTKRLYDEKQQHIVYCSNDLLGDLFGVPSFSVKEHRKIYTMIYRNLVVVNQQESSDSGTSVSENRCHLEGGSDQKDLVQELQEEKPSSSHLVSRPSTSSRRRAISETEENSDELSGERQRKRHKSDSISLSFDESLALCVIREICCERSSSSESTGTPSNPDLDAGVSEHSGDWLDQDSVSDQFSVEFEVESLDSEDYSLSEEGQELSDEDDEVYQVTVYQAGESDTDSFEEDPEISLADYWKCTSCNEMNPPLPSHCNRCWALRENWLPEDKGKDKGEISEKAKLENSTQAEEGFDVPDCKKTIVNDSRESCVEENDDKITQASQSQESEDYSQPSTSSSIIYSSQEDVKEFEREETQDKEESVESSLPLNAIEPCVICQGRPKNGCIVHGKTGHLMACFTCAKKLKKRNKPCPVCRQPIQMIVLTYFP
Gli-Sufu antag = antagonists of Gli-Sufu signaling | hit rate 0.74% among 340,000 | inhibition, % at 5 µM | AID 588413 | Sufu-KO-LIGHT fibroblasts, Gli luciferase reporter luminescence;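 active = inhibition above about 55%, limit read from the data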;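 also: 0% = DMSO-treated cells and 100% = wells with medium but no cells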
CSC inhib = blocks cancer stem cells. inhibition, % at 7.5 µM. AID 2717. cancer stem cell-like cells viability, luminescence. hit rate 1.1% among 300,000; in the data active = inhibition above about 75%; inconclusive = no clear call, values can overlap the other calls; tested in HMLE shEcad cells
697 NFkB inh = inhibitors of the PMA/ionomycin-induced NF-kB reporter in 697 B cells; AID 435022; 697 B-cell NF-kB luciferase reporter, 16 h; hit rate 0.33% among 330,000; inhibition, % at 4 µM; in the data active = inhibition above about 35%
Jurkat NFkB inh = inhibitors of the PMA/ionomycin-induced NF-kB reporter in Jurkat cells. PMA/ionomycin-induced NF-kB luciferase reporter, luminescence. inhibition, % at 4 µM. hit rate 0.53% among 330,000; in the data active = inhibition above about 50%
Beta apoptosis = beta cell apoptosis inhibition; INS-1E cytokine-induced death, ATP luminescence, 48 h; percent of positive-control rescue, neutral wells zero; protection from apoptosis, % (no concentration beside the values); hit rate 0.8% among 300,000;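 active = Every replicate reaches about 75%, or at least half do and their mean reaches it too, limit read from the data; inconclusive = At least half of replicates reach the limit but their mean does not; inactive = Under half of replicates reach the limit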;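 also: 0% = cytokine-treated negative control wells and 100% = positive control rescue; higher means more ATP so stronger rescue from cytokine killing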
Mdm2 MdmX conf = human Mdm2/MdmX binding inhibition, confirmed. shares compounds with Mdm2 MdmX PPI. hit rate 55% among 10,000. luminescent assay. AID 489028. inhibition, % at 8 µM; in the data active = inhibition above about 40%
Full FLuc ctr = full-length luciferase inhibition in Mdm2/MdmX counter-screen. shares compounds with Mdm2 MdmX PPI. SaOS-2 full-length luciferase counterscreen, luminescence. inhibition, % at 8 µM. hit rate 77% among 6,200. AID 504607;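 active = mean inhibition at 8 µM reaching about 37%, which flags the compound as non-specific, limit read from the data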;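 also: p53-null SaOS-2 cells with luciferase driven by a doxycycline-inducible promoter; compound on cells about two nights before reading with doxycycline added after day one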
* marks the source's active call; other numbers are inactive results.

CC(=O)Nc1cccc(CP(=O)(c2ccccc2)c2ccccc2)c1 was read as Mdm2 MdmX PPI 10, Gli-Sufu antag -4, CSC inhib -12, 697 NFkB inh 6, Jurkat NFkB inh -1 and Beta apoptosis -2.
`CC(=O)N1CCN(C(=O)c2ccc(NS(=O)(=O)c3ccc4[nH]c(=O)[nH]c4c3)cc2)CC1` gave Mdm2 MdmX PPI 11, Gli-Sufu antag -7, CSC inhib -17, 697 NFkB inh -5, Jurkat NFkB inh 11 and Beta apoptosis -7.
For O=C(NC1CCCCC1)C(c1cccnc1)N(C(=O)CCl)c1ccccc1Cl (stereo not drawn) the results were Mdm2 MdmX PPI 95*, Gli-Sufu antag 15, CSC inhib 24, 697 NFkB inh -26, Jurkat NFkB inh -3, Beta apoptosis -8, Mdm2 MdmX conf 99* and Full FLuc ctr 59*.
For Cc1coc2c1C(=O)C(=O)c1c-2ccc2c1CCCC2(C)C the results were Mdm2 MdmX PPI 53*, Gli-Sufu antag -17, CSC inhib -2, 697 NFkB inh 6, Jurkat NFkB inh -7, Beta apoptosis 0 and Mdm2 MdmX conf 6.
Screening C=C[C@]1(C)C[C@H]1[C@H](NP(=O)(c1ccccc1)c1ccccc1)c1ccccc1 returned Mdm2 MdmX PPI 11, Gli-Sufu antag 0, CSC inhib -5, 697 NFkB inh -17, Jurkat NFkB inh -17 and Beta apoptosis 3.
Screening O=[N+]([O-])c1cc(S(=O)(=O)C(F)(F)F)ccc1Sc1nc2ccccc2s1 returned Mdm2 MdmX PPI 96*, Gli-Sufu antag 3, CSC inhib 101*, 697 NFkB inh -7, Jurkat NFkB inh -2, Beta apoptosis -5 and Mdm2 MdmX conf 10.
COCCN1CCN(C(=O)c2cc(COc3ccc(F)c(F)c3)on2)CC1 was read as Mdm2 MdmX PPI -7, Gli-Sufu antag 8, CSC inhib -3, 697 NFkB inh 4, Jurkat NFkB inh -27 and Beta apoptosis -2.
COc1ccccc1C(=O)Nc1ccc2c(c1)nc(CCNC(=O)c1ccco1)n2C was read as Mdm2 MdmX PPI 67*, Gli-Sufu antag -12, 697 NFkB inh -39, Jurkat NFkB inh 49, Beta apoptosis 8, Mdm2 MdmX conf 53* and Full FLuc ctr 66*.
O=C(Cn1c(=O)oc2cc(S(=O)(=O)N3CCCCC3)ccc21)N1CCc2ccccc21 was read as Mdm2 MdmX PPI 59*, Gli-Sufu antag 15, CSC inhib -9, 697 NFkB inh -1, Jurkat NFkB inh -16, Beta apoptosis 6 and Mdm2 MdmX conf 0.
Cc1cccc(C(=O)OCC(=O)NCC2COc3ccccc3O2)c1 (stereo not drawn) was read as Mdm2 MdmX PPI 16, Gli-Sufu antag -2, 697 NFkB inh -1, Jurkat NFkB inh 9 and Beta apoptosis -1.
For COc1ccccc1/C=C1\CCCC2=C1Nc1nnnn1C2c1ccccc1OC (stereo not drawn) the results were Gli-Sufu antag 7, CSC inhib 55 and Beta apoptosis -20.
For CCC(C(=O)O)n1c2ccccc2c2cn[nH]c(=O)c21 (stereo not drawn) the results were Mdm2 MdmX PPI 1, Gli-Sufu antag 0, CSC inhib -1, 697 NFkB inh 7, Jurkat NFkB inh 5 and Beta apoptosis -4.
Screening O=C(COc1ccc(/C=N/NC(=O)c2cc3ccccc3o2)cc1Cl)Nc1ccccc1 returned Mdm2 MdmX PPI 97*, Gli-Sufu antag 36, CSC inhib 116*, 697 NFkB inh 19, Jurkat NFkB inh 17, Beta apoptosis -4 and Mdm2 MdmX conf -100.
Screening O=C(NCc1ccco1)/C(=C/c1cccc(C(F)(F)F)c1)c1nc2ccccc2[nH]1 returned Mdm2 MdmX PPI 83*, Gli-Sufu antag 11, 697 NFkB inh 1, Jurkat NFkB inh 1, Mdm2 MdmX conf 84* and Full FLuc ctr 38*.
Cc1cc(C)cc(OCC(O)CN2CCC(CN3C(=O)c4cccc5cccc(c45)C3=O)CC2)c1 (stereo not drawn) was read as Mdm2 MdmX PPI 69*, Gli-Sufu antag 4, CSC inhib 24, 697 NFkB inh -47, Jurkat NFkB inh 32, Beta apoptosis 78*, Mdm2 MdmX conf 37 and Full FLuc ctr 74*.
`COc1cnc(-c2ccccn2)nc1N(C)C` gave Mdm2 MdmX PPI 72*, Gli-Sufu antag 37, CSC inhib 45, 697 NFkB inh 5, Jurkat NFkB inh 16, Beta apoptosis 81*, Mdm2 MdmX conf 79* and Full FLuc ctr 42*.
Screening C/C(=N/Nc1ccccc1[N+](=O)[O-])c1ccc(C)c([N+](=O)[O-])c1 returned Mdm2 MdmX PPI 70*, Gli-Sufu antag -36, 697 NFkB inh -30, Jurkat NFkB inh -35 and Mdm2 MdmX conf 16.
Screening C[C@H](CO)N1C[C@H](C)[C@@H](CN(C)C(=O)Nc2ccc(C(F)(F)F)cc2)Oc2c(NC(=O)Nc3ccccc3)cccc2C1=O returned Mdm2 MdmX PPI 34, Gli-Sufu antag 9, 697 NFkB inh 4, Jurkat NFkB inh -7 and Beta apoptosis 0.
CC(=O)c1cccc(Nc2nc(-c3cccc([N+](=O)[O-])c3)cs2)c1 was read as Mdm2 MdmX PPI -53, Gli-Sufu antag -67, 697 NFkB inh -134, Jurkat NFkB inh -25 and Beta apoptosis 2.
For CC(C)Oc1ccc(S(=O)(=O)N2CCOCC2)cc1NC(=O)Cc1c(F)cccc1Cl the results were Mdm2 MdmX PPI 2, Gli-Sufu antag 15, CSC inhib 22, 697 NFkB inh -34, Jurkat NFkB inh -18 and Beta apoptosis 5.
COc1ccc(CCNC(=S)NC(=O)c2cccc([N+](=O)[O-])c2)cc1OC was read as Mdm2 MdmX PPI 10, Gli-Sufu antag 14, CSC inhib 1, 697 NFkB inh 16, Jurkat NFkB inh 9 and Beta apoptosis 6.
Screening COc1ccc(CCn2c(=N)c(C(=O)NC3CCCCC3)cc3c(=O)n4ccccc4nc32)cc1 returned Mdm2 MdmX PPI 93*, Gli-Sufu antag 9, CSC inhib -2, 697 NFkB inh 5, Jurkat NFkB inh 0, Beta apoptosis 9, Mdm2 MdmX conf 31 and Full FLuc ctr 82*.
O=C(COC(=O)Cc1ccccc1F)NCCNC(=O)COC(=O)Cc1ccccc1F was read as Mdm2 MdmX PPI 11, Gli-Sufu antag -10, 697 NFkB inh -5, Jurkat NFkB inh -20 and Beta apoptosis 8.
Cn1cccc1C(=O)NC(=O)COC(=O)c1ccc(S(C)(=O)=O)c([N+](=O)[O-])c1 was read as Mdm2 MdmX PPI 64*, Gli-Sufu antag -1, CSC inhib 53, 697 NFkB inh -2, Jurkat NFkB inh -4, Beta apoptosis -58, Mdm2 MdmX conf 40 and Full FLuc ctr 40*.
For COc1cccc(/C=N/NC(=O)CNC(=O)C(c2ccccc2)c2ccccc2)c1O the results were Mdm2 MdmX PPI 57*, Gli-Sufu antag 9, 697 NFkB inh -12, Jurkat NFkB inh 31, Beta apoptosis 70, Mdm2 MdmX conf 68* and Full FLuc ctr 29.
